Values without a mark were called inactive. Records with an inconclusive call do not appear. The list shows a part of the results. Entries that show only a call come without a potency. Calls of active or inactive are those of the source. Unless noted, the call rests on the fitted dose curve; in most records, active means well fitted curve in the direction sought with a large enough effect; inconclusive means small, poorly fitted or top-dose-only effect, or another doubt; inactive means no such curve, though single readings can be large; an effect the other way counts as inactive or inconclusive.
Tests used:
[1] = target: Tumor susceptibility gene 101 protein (Homo sapiens) (UniProt Q99816); assay: qHTS Assay for Iinhibitors of HIV-1 Budding by Blocking the Interaction of PTAP/TSG101: Hit Validation (AID 651600); further: nearly all actives have a fitted effect of over 70% in size; further: potency means the concentration at half of the fitted maximal effect
Outline: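 Tsg101 binding domain 10 uM + FITC-PTAP peptide 50 nM (final), 10 mM HEPES pH 7.5/0.15 M NaCl/0.01% Tween 20/3 mM EDTA/0.1 mM TCEP; 20 min RT; FP read, FITC filters.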

[2] = target: Rap guanine nucleotide exchange factor 3 (Homo sapiens) (UniProt O95398); assay: Confirmatory qHTS for antagonist of cAMP-regulated guanine nucleotide exchange factor 3 (EPAC1) (AID 1645880); conditions: EPAC1 Rap1B-BODIPY-GDP exchange, fluorescence; activity, negative = inhibition: at 115 µM (top of the series); further: nearly all actives have a fitted effect of over 55% in size; further: potency means the concentration at half of the fitted maximal effect
Outline: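 Released BODIPY-GDP fluoresces less than Rap1-bound BODIPY-GDP; the signal is followed at 480/540 nm at 5-min intervals over 30 min, after 5 min at room temperature. Reactions contain 100 nM EPAC1, 250 nM RAP1B-BODIPY-GDP and 50 uM GDP; results are normalized to ATA and DMSO.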

[3] = target: Rap guanine nucleotide exchange factor 4 (Homo sapiens) (UniProt Q8WZA2); assay: Confirmatory qHTS for antagonist of cAMP-regulated guanine nucleotide exchange factor 4 (EPAC2) (AID 1645885); further: nearly all actives have a fitted effect of over 25% in size; further: potency means the concentration at half of the fitted maximal effect
[4] = target: Rap guanine nucleotide exchange factor 3 (Homo sapiens) (UniProt O95398); assay: Counterscreen qHTS for antagonist of cAMP-regulated guanine nucleotide exchange factor 3 (EPAC1) (AID 1645888)
Outline: (§1)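 Rap1B–BODIPY-GDP (250 nM) with 50 uM GDP; compounds pin-transferred to 9.74 nM–152 uM final (activator) or from 7.32 nM upwards (inhibitor). Fluorescence Ex/Em 480/540 nm read at 5 and 30 min, then after adding cAMP or buffer, at room temperature.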

[5] = target: Rap guanine nucleotide exchange factor 3 (Homo sapiens) (UniProt O95398); assay: Counterscreen qHTS for agonist of cAMP-regulated guanine nucleotide exchange factor 3 (EPAC1) (AID 1645889); further: nearly all actives have a fitted effect of over 40% in size; further: potency means the concentration at half of the fitted maximal effect
Outline: as §1

[6] = target: Cytochrome P450 3A4 (Homo sapiens) (UniProt P08684); assay: qHTS Assay for Inhibitors and Substrates of Cytochrome P450 3A4 (AID 884); further: potency means the concentration at half of the fitted maximal effect; nearly all actives have a fitted effect of over 50% in size
Outline: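 Luminescent readout of luciferin produced by CYP3A4 (20 nM) dealkylation of Luciferin-PPXE, 25 uM (its KM). NADPH-driven reaction ran 60 min at RT after 10 min compound preincubation; data scaled to 57 uM ketoconazole as 100% inhibition.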

[7] = target: Cytochrome P450 3A4 (Homo sapiens) (UniProt P08684); assay: qHTS Assay for Activators of Cytochrome P450 3A4 (AID 885); further: nearly all actives have a fitted effect of over 65% in size
Outline: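 Activators are scored by enhanced luminescence from CYP3A4 conversion of luciferin-PPXE (25uM, equal to KM) to luciferin, after 60 min at RT with an NADPH-regenerating system.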

[8] = target: Lysosomal acid glucosylceramidase (Homo sapiens) (UniProt P04062); assay: Glucocerebrosidase-p2 (AID 348; in the data active means potency below about 10 µM; further: potency means the concentration at half of the fitted maximal effect); conditions: purified GBA, blue fluorogenic substrate, 40 min
Outline: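 Normal human glucocerebrosidase (0.2 nM) with blue fluorogenic substrate (80 uM final) in citrate/phosphate pH 5.9 with 10mM sodium taurocholate, 0.01% tween-20; 40 min RT, NaOH/glycine stop; fluorescence Ex 365/Em 440; AC50 from a titration from 0.6 nM upwards.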

[9] = AP1 Signaling Pathway (AID 357; active means well fitted curve in either direction with a large enough effect, not every such curve was filed as active;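 further: ME-180 reporter cells stimulated with EGF at its EC50 level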); conditions: ME-180 (cervical carcinoma) AP-1-bla reporter, EGF-induced, beta-lactamase ratio, 5 h; at 7.69 µM (top of the series) unless noted
Outline: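 AP-1-bla ME-180 cells, Opti-MEM + 0.5% dialyzed FBS, plated overnight 37 °C. Cpd titration + EC50 EGF, 5 h 37 °C. CCF4 2.5 h RT; ex 405, em 460/530 ratio → %activity, AC50.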

[10] = target: Cytochrome P450 1A2 (Homo sapiens) (UniProt P05177); assay: p450-cyp1a2 (AID 410; calls by dose curve; further: potency means the concentration at half of the fitted maximal effect)
Outline: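 20nM CYP1A2, 100uM Luciferin-ME (=Km), 100mM KPO4; cpd 10 min RT; +NADPH regen, 60 min RT; stop/detect 20 min; luminescence. Normalized to furafylline 57 uM = full inhibition.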

[11] = NFAT Signaling Pathway (AID 444; active means well fitted curve in either direction with a large enough effect, not every such curve was filed as active;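 further: carbachol stimulus at about its EC50 of 1 µM final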); conditions: Jurkat NFAT-bla M1, carbachol, beta-lactamase ratio, 5 h; at 7.69 µM (top of the series) unless noted
Outline: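 Jurkat cells with NFAT-driven β-lactamase reporter and co-expressed M1 receptor, stimulated with carbachol (final 1 uM, ~EC50), compound titration, 5 h at 37 °C. CCF4 loaded 1 h at RT; 460/530 nm ratio gave %activity and AC50.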

[12] = Stat Signaling Pathway (AID 446; active means well fitted curve in either direction with a large enough effect, not every such curve was filed as active;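 further: ME-180 cervical cancer cells given 40 pM IL-6 alongside compound; SIE-controlled beta-lactamase reporter measured as 460/530 nm FRET emission ratio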)
Outline: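 Emission at 460 and 530 nm (excitation 405 nm) reports SIE-controlled beta-lactamase in ME-180 cells. Cells received compound with 40 pM IL-6 for 5 hrs at 37 C; data scaled between 300 pM IL-6 and 125 nM JAK-inhibitor controls.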

[13] = target: Glucocorticoid receptor (Homo sapiens) (UniProt P04150); assay: GR-GFP Redistribution (AID 450;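 active means compounds whose dose series gives a full or clear partial fitted curve of increased nuclear translocation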; further: potency means the concentration at half of the fitted maximal effect); conditions: U2OS GR-GFP nuclear translocation, laser cytometry, 2 h
[14] = target: Glucocorticoid receptor (Homo sapiens) (UniProt P04150); assay: GR-EFC Redistribution (AID 451; calls by dose curve; further: potency means the concentration at half of the fitted maximal effect); conditions: CHO-K1 GR-EFC translocation, beta-gal luminescence, 2 h
Outline: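 CHO-K1 cells expressing nuclear EA and GR-ED fragments of b-gal; compounds titrated up to 46 uM final, 2 h at 37 C. GR nuclear translocation read as complemented b-gal luminescence after 1 h RT detection.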

[15] = target: Mitogen-activated protein kinase 10 (Mus musculus) (UniProt Q61831); assay: JNK3 AlphaScreen Assay (AID 530; active means well fitted curve in either direction with a large enough effect, not every such curve was filed as active;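 further: kinase came from lysate of stimulated human HepG2 cells; signal reports phosphorylation of biotinylated GST-cJun 1-79 at Ser73 with 10 µM ATP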)
Outline: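 HepG2 lysate (IL-1b/TNFa pre-activated) + biotin-GST-cJun 1-79 + anti-pSer73 cJun; cpd titration, 15 min RT; ATP 10 uM start; Tris pH 7.6, MgCl2, DTT, vanadate; beads in EDTA buffer; AlphaScreen.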

[16] = target: Cytochrome P450 2D6 (Homo sapiens) (UniProt P10635); assay: qHTS Assay for Inhibitors and Substrates of Cytochrome P450 2D6 (AID 891); further: potency means the concentration at half of the fitted maximal effect; nearly all actives have a fitted effect of over 60% in size
Outline: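 Luminescent read-out of luciferin formed by 5 nM human CYP2D6 demethylating 30 uM Luciferin-ME EGE (Km level) over 60 min at room temperature after NADPH regeneration addition. Data normalized to full inhibition by 1.43 uM quinidine.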

[17] = target: Bifunctional 3'-5' exonuclease/ATP-dependent helicase WRN (Homo sapiens) (UniProt Q14191); assay: qHTS for Inhibitors of WRN Helicase: Confirmatory Assay for Cherry-picked Compounds. (AID 720497); conditions: WRN helicase DNA unwinding, fluorescence kinetic; further: potency means the concentration at half of the fitted maximal effect; nearly all actives have a fitted effect of over 65% in size
Outline: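 Kinetic fluorescence unwinding readout (525/598 nm) of a forked duplex oligonucleotide substrate, 100 nM, with 2 mM ATP and 20 nM WRN. Compounds were added 15 min before substrate at room temperature. Activity was scaled between uninhibited enzyme and buffer-only controls.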

[18] = qHTS for Inhibitors of WRN Helicase: Thiazole Orange DNA Binding Counterscreen (AID 720499);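 further: drop in dye fluorescence marks compound binding to DNA; nearly all actives have a fitted effect of over 60% in size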
Outline: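 Dye-displacement counterscreen: 50 nM DNA + 100 nM ThO, cpd added by pintool, 15 min RT, fluorescence ex 480/em 530 nm.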

[19] = target: RecQ-like DNA helicase BLM (Homo sapiens) (UniProt P54132); assay: qHTS for Inhibitors of WRN Helicase: BLM Helicase Counterscreen for WRN Inhibitors (AID 720503); conditions: Recombinant BLM helicase DNA unwinding, red fluorescence; further: potency means the concentration at half of the fitted maximal effect; nearly all actives have a fitted effect of over 60% in size
Outline: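 1 nM BLM, Tris pH 8.0/NaCl/MgCl2/DTT/Tween-20; cpd preinc 15 min RT; start w/ 100 nM DNA + 2 mM ATP final; fluorescence (ex 525/em 598) two reads 15 min apart; normalized to enzyme-free and DMSO controls.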

Chain of Tumor susceptibility gene 101 protein (Homo sapiens) (Q99816 whole entry, looked up, the tested form may be a part): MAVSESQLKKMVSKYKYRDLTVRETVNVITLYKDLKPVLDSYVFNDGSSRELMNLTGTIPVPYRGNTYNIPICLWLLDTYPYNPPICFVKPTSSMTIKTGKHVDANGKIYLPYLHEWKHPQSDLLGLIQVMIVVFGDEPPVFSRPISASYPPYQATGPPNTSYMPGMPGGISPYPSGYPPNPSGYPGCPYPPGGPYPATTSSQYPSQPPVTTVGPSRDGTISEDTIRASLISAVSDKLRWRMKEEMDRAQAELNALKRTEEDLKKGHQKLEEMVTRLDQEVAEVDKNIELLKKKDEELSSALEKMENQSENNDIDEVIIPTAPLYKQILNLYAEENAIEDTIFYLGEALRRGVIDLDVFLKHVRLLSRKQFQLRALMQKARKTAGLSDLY
Chain of Rap guanine nucleotide exchange factor 3 (Homo sapiens) (O95398 whole entry, looked up): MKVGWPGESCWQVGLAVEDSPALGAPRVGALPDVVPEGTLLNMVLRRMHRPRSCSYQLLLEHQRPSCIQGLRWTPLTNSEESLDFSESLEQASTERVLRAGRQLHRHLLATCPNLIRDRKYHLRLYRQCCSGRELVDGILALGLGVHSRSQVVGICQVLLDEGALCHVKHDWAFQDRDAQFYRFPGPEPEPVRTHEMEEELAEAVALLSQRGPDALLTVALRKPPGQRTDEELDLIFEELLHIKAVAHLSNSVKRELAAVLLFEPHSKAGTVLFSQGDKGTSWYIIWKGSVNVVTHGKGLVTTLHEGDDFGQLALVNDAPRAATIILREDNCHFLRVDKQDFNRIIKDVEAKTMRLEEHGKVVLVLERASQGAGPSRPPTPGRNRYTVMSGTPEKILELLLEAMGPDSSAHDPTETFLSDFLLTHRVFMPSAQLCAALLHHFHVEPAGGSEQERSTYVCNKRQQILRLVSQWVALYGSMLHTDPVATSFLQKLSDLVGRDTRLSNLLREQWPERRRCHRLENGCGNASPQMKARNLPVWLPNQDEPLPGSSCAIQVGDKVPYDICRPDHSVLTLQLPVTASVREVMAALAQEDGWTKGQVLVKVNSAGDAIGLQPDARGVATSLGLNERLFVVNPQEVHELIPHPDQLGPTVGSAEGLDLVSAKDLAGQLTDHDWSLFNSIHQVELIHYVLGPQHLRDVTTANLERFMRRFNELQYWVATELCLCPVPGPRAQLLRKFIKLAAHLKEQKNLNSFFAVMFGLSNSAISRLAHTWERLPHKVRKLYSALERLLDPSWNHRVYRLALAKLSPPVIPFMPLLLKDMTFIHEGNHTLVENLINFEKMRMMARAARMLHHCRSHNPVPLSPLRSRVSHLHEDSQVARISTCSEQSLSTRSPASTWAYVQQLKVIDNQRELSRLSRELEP
Chain of Rap guanine nucleotide exchange factor 4 (Homo sapiens) (Q8WZA2 whole entry, looked up): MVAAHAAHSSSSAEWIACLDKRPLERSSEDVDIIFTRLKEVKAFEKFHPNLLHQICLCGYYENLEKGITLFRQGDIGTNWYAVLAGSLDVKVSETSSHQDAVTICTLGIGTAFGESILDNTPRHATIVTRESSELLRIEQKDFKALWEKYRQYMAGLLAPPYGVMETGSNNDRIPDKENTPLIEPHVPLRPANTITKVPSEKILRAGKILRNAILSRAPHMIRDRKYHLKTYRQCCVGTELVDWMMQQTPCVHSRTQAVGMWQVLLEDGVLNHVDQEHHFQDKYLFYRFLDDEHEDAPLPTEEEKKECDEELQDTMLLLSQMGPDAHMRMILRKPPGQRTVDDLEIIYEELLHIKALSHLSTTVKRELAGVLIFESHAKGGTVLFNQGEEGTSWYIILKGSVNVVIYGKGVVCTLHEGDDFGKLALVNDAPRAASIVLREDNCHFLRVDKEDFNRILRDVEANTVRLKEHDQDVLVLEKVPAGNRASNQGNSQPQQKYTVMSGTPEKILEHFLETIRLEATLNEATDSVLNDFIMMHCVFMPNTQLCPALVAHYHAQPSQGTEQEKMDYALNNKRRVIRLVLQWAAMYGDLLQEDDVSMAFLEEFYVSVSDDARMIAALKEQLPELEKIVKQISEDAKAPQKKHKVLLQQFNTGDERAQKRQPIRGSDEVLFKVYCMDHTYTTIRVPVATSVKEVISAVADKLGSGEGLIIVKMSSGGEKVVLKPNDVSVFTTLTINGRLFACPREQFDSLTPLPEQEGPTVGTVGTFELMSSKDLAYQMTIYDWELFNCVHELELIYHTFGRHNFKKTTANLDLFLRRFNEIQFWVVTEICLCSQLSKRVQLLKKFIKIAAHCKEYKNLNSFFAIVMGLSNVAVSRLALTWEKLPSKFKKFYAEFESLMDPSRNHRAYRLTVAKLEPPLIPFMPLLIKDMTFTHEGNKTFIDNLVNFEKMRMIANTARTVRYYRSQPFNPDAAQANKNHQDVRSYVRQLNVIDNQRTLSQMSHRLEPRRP
Chain of Cytochrome P450 3A4 (Homo sapiens) (P08684 whole entry, looked up): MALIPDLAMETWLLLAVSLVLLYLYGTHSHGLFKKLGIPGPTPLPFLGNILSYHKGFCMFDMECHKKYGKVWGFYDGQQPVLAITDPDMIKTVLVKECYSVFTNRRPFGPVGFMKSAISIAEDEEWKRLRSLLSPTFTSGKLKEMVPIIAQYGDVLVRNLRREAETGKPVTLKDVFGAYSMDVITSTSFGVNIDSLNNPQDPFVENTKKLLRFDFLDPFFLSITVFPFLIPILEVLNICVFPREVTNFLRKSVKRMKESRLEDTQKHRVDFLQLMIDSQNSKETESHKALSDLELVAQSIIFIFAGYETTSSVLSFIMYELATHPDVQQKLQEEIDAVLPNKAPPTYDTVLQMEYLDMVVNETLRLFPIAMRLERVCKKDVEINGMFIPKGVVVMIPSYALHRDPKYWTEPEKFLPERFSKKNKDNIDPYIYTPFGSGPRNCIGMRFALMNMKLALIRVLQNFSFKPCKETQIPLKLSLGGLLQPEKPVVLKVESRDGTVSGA
Chain of Glucocorticoid receptor (Homo sapiens) (P04150 whole entry, looked up, the tested form may be a part): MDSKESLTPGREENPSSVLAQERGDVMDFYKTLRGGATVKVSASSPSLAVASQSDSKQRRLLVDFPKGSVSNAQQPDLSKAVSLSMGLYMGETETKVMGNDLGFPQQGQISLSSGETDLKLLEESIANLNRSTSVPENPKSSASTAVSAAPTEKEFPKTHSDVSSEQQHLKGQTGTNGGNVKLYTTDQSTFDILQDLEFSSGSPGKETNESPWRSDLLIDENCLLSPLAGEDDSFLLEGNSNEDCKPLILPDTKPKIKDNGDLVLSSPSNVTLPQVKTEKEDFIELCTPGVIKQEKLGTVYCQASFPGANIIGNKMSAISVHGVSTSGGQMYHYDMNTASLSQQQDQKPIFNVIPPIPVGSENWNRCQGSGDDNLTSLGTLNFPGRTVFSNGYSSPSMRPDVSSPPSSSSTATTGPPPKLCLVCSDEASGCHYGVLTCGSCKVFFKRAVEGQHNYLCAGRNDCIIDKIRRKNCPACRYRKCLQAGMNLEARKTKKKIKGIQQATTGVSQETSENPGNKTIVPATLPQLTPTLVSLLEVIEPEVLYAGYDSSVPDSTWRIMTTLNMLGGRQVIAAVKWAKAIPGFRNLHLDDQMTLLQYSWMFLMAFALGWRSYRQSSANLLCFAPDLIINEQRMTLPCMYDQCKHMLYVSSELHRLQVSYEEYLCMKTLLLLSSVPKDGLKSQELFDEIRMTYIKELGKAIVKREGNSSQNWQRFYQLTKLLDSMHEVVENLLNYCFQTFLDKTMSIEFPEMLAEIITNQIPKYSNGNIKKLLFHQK
Chain of Lysosomal acid glucosylceramidase (Homo sapiens) (P04062 whole entry, looked up): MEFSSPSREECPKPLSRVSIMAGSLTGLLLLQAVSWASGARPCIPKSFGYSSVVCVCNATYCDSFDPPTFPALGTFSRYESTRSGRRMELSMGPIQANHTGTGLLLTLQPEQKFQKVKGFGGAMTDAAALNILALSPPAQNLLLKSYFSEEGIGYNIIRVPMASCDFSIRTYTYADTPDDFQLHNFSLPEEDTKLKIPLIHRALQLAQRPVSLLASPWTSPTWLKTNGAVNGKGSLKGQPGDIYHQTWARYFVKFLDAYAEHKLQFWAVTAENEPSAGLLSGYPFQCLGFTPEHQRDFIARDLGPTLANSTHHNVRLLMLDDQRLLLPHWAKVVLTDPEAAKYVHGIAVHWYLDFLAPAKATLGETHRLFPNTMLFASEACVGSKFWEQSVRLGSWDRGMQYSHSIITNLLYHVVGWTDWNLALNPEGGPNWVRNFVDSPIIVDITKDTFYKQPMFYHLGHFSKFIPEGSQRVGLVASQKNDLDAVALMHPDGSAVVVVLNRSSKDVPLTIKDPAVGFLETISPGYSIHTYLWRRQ
Chain of Cytochrome P450 1A2 (Homo sapiens) (P05177 whole entry, looked up): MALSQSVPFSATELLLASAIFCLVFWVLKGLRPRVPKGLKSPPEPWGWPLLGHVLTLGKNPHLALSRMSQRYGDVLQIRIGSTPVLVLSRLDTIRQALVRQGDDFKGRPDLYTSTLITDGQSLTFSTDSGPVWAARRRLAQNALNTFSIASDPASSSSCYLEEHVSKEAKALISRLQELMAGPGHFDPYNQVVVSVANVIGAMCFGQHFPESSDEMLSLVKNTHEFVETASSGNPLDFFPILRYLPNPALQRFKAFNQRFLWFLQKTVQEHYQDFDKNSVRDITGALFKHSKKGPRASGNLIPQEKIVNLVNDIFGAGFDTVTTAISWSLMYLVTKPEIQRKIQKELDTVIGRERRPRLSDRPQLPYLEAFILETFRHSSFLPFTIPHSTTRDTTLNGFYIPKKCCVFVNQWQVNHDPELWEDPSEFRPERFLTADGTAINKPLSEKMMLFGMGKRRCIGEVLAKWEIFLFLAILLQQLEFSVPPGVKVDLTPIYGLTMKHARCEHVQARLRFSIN

CN1C(=O)c2cccc3c(N)ccc(c23)C1=O
Potency [1]: 5.8 µM (active) | Potency [2]: inactive | Potency [3]: inactive | Potency [4]: inactive | Potency [5]: 10 µM (active)

Nc1ccc2nc3c(=O)n(C4CCCCC4)c(=O)[nH]c3nc2c1
Potency [1]: 6.51 µM (active) | Potency [2]: inactive | Potency [3]: inactive | Potency [4]: inactive | Potency [5]: 22.4 µM (active)

O=C(O)c1cc(Cl)ccc1-c1ccc(/C=C/c2cc(C(F)(F)F)[nH]c(=O)n2)o1
Potency [1]: inactive | Potency [2]: inactive | Potency [3]: inactive | activity change, negative = inhibition [4]: 144% [at 30.8 µM] | Potency [5]: 12.6 µM (active)

Cc1ccc2oc(=O)n(Cc3ccc(OC(C)C)cc3)c2c1
Potency [2]: inactive | Potency [4]: inactive

c1ccc(Oc2nc(-c3cccnc3)nc3ccccc23)cc1
Potency [2]: inactive | Potency [4]: inactive

CCOCCCNc1nc2c(C)cccn2c(=O)c1/C=C1\SC(=S)N(CC(C)C)C1=O
Potency [2]: inactive | Potency [4]: inactive

CC(C)(C)C1COc2ccccc2N1C(=O)c1ccccc1Cl (stereo not drawn)
Potency [2]: inactive | Potency [3]: 30.1 µM (active) | Potency [5]: inactive

Cn1c(N)c(C(=O)COC(=O)c2cc(-c3ccco3)nc3ccccc23)c(=O)n(C)c1=O
Potency [6]: 25.1 µM (active) | outcome [7]: inactive | Potency [2]: 47.8 µM (active) | Potency [3]: inactive | Potency [4]: inactive | Potency [5]: inactive

COc1ccc(C(=O)Nc2nc(-c3ccc([N+](=O)[O-])cc3)c(-c3ccc(OC)cc3)s2)cc1
Potency [1]: inactive | Potency [2]: inactive | Potency [3]: inactive | Potency [4]: inactive | Potency [5]: 63.1 µM (active)

CCNc1ncc2nc(-c3cccs3)c(=O)n(CCC#N)c2n1
Potency [8]: > 11.4 µM | activity change, negative = inhibition [9]: -3.58% | Potency [10]: 3.16 µM (active) | activity change, negative = inhibition [11]: -2.96% | outcome [12]: inactive | Potency [13]: > 9.22 µM | Potency [14]: > 46 µM | Potency [15]: inactive | Potency [6]: 6.31 µM (active) | outcome [7]: inactive | Potency [16]: 1.26 µM (active) | Potency [2]: inactive | Potency [3]: inactive

c1ccc(-c2cnn3c(-c4ccccc4)c(-c4ccccc4)nc3n2)cc1
Potency [1]: inactive | Potency [2]: inactive | Potency [3]: inactive | Potency [4]: inactive

CCCCn1c(=O)[nH]c2nc3cc(N)ccc3nc2c1=O
Potency [1]: 6.51 µM (active) | Potency [2]: inactive | Potency [3]: inactive | activity change, negative = inhibition [4]: 79.1% [at 30.8 µM] | Potency [5]: 12.6 µM (active)

COc1cccc(/C=N/NC(=O)c2[nH]nc3c2CCc2ccccc2-3)c1O
Potency [17]: 21.5 µM (active) | outcome [18]: inactive | Potency [19]: 6.81 µM (active) | Potency [2]: 33.8 µM (active) | Potency [3]: inactive | Potency [4]: inactive
